# Inconclusive results are not listed. A call without a number means that no potency is given here. Active and inactive are the calls of the source. Calls follow the shape of the dose curve; as a rule, active = well fitted inhibition curve with a large enough effect; inconclusive = small, poorly fitted or top-dose-only effect; inactive = flat fitted curve, though single readings scatter.
# Columns and labels:
# Assay in all cases: qHTS profiling for inhibitors of Plasmodium falciparum proliferation (AID 504749); also: nearly all actives have a fitted effect of over 60% in size
# Conditions in all cases: P. falciparum in erythrocytes, SYBR Green DNA, 72 h; series mostly up to 28.7 µM
# DIV30 = test system: DIV30
# How it was run: (§1)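 Readout was DNA-dye fluorescence from lysed cultures, ex 485/em 535 nm. Parasitized red cells had grown 72 h with compound; data scaled between 0.29 uM artemisinin and DMSO wells and corrected using vehicle-only plates.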
# Dd2 = test system: Dd2
# How it was run: as §1
# ECU = test system: ECU
# How it was run: as §1
# FAB9 = test system: FAB9
# How it was run: as §1
# GB4 = test system: GB4
# How it was run: as §1
# HB3 = test system: HB3
# How it was run: as §1
# ICS = test system: ICS
# How it was run: as §1
# JCK = test system: JCK
# How it was run: as §1
# N140 = test system: N140
# How it was run: as §1
# P93_24 = test system: P93_24
# How it was run: as §1
# P94_40 = test system: P94_40
# How it was run: as §1
# PAD = test system: PAD
# How it was run: as §1
# PC15 = test system: PC15
# How it was run: as §1
# PC49 = test system: PC49
# How it was run: as §1
# SC27B = test system: SC27B
# How it was run: as §1
# TAB109 = test system: TAB109
# How it was run: as §1
# TAB113 = test system: TAB113
# How it was run: as §1
# TAB165 = test system: TAB165
# How it was run: as §1
# PC26 = test system: PC26
# How it was run: as §1
# W2 = test system: W2
# How it was run: as §1
# Potency is read from the fitted curve at half-maximal effect.
SMILES,Potency (DIV30),Potency (Dd2),Potency (ECU),Potency (FAB9),Potency (GB4),Potency (HB3),Potency (ICS),Potency (JCK),Potency (N140),Potency (P93_24),Potency (P94_40),Potency (PAD),Potency (PC15),Potency (PC49),Potency (SC27B),Potency (TAB109),Potency (TAB113),Potency (TAB165),Potency (PC26),Potency (W2)
C[C@H]1C[C@@H]2[C@@H]([C@@H](O)C[C@@]3(C)[C@H]2CC[C@]3(O)C(=O)CO)[C@@]2(C)C=CC(=O)C=C12,inactive,inactive,inactive,inactive,inactive,inactive,inactive,inactive,inactive,inactive,inactive,inactive,inactive,inactive,inactive,inactive,inactive,inactive,,
COc1c(N2C[C@@H]3CCCN[C@H]3C2)c(F)cc2c(=O)c(C(=O)O)cn(C3CC3)c12,inactive,inactive,inactive,inactive,,inactive,inactive,,inactive,,inactive,inactive,inactive,inactive,inactive,,inactive,inactive,inactive,inactive
CCC1=C[C@@H]2CN(C1)Cc1c([nH]c3ccccc13)[C@@](C(=O)OC)(c1cc3c(cc1OC)N(C)[C@@H]1[C@@](O)(C(=O)OC)[C@H](OC(C)=O)[C@]4(CC)C=CCN5CC[C@]31[C@@H]54)C2,4260 nM (active),891 nM (active),3980 nM (active),,2130 nM (active),7940 nM (active),3160 nM (active),14100 nM (active),1410 nM (active),2240 nM (active),1580 nM (active),2240 nM (active),7080 nM (active),,2240 nM (active),2240 nM (active),1580 nM (active),2510 nM (active),3380 nM (active),190 nM (active)
CC1(C)O[C@@H]2C[C@@H]3[C@H]4C[C@@H](F)C5=CC(=O)C=C[C@]5(C)[C@@]4(F)[C@@H](O)C[C@]3(C)[C@]2(C(=O)CO)O1,10700 nM (active),inactive,inactive,inactive,,inactive,,inactive,inactive,inactive,inactive,inactive,inactive,inactive,inactive,inactive,inactive,inactive,,inactive
CC=CC1=C(C(=O)O)N2C(=O)[C@H](NC(=O)[C@H](N)c3ccc(O)cc3)[C@@H]2SC1,inactive,inactive,inactive,inactive,inactive,inactive,inactive,inactive,inactive,inactive,inactive,inactive,inactive,inactive,inactive,inactive,inactive,inactive,inactive,inactive
O=c1[nH]c(=O)n(C2CCCO2)cc1F (centres undefined),inactive,inactive,inactive,inactive,inactive,inactive,inactive,inactive,inactive,inactive,inactive,inactive,inactive,inactive,inactive,inactive,inactive,inactive,inactive,inactive
Nc1ccn([C@@H]2CS[C@H](CO)O2)c(=O)n1,inactive,inactive,inactive,inactive,inactive,inactive,inactive,inactive,inactive,inactive,inactive,inactive,inactive,inactive,inactive,inactive,inactive,inactive,inactive,inactive
Nc1ccc(S(=O)(=O)Nc2ncccn2)cc1,inactive,inactive,inactive,inactive,inactive,inactive,inactive,inactive,inactive,inactive,inactive,inactive,inactive,inactive,inactive,inactive,inactive,inactive,inactive,inactive
CN1c2cc(O)c(N=NC(N)=O)cc2CC1S(=O)(=O)O (centres undefined),inactive,inactive,inactive,inactive,inactive,inactive,inactive,inactive,inactive,inactive,inactive,inactive,inactive,inactive,inactive,inactive,inactive,inactive,inactive,inactive
O=C(O)CO.[NH2-].[NH2-].[Pt+2],inactive,inactive,inactive,inactive,inactive,inactive,,inactive,inactive,inactive,inactive,inactive,inactive,inactive,inactive,inactive,inactive,inactive,inactive,inactive
COc1cc(C(=O)NS(=O)(=O)c2ccccc2C)ccc1Cc1cn(C)c2ccc(NC(=O)OC3CCCC3)cc12,,,inactive,inactive,,inactive,,inactive,inactive,inactive,12600 nM (active),inactive,inactive,inactive,,inactive,,inactive,,7570 nM (active)
Nc1ccn([C@@H]2O[C@H](CO)[C@H](O)C2(F)F)c(=O)n1,2690 nM (active),1780 nM (active),5010 nM (active),1410 nM (active),953 nM (active),3980 nM (active),3980 nM (active),,1120 nM (active),316 nM (active),316 nM (active),708 nM (active),,708 nM (active),3980 nM (active),5010 nM (active),3980 nM (active),3980 nM (active),4780 nM (active),190 nM (active)
CC[C@H]1CN2CCc3cc(OC)c(OC)cc3[C@H]2C[C@@H]1C[C@@H]1NCCc2cc(OC)c(OC)cc21,478 nM (active),178 nM (active),316 nM (active),141 nM (active),269 nM (active),316 nM (active),178 nM (active),141 nM (active),316 nM (active),282 nM (active),251 nM (active),355 nM (active),282 nM (active),141 nM (active),398 nM (active),251 nM (active),316 nM (active),316 nM (active),601 nM (active),151 nM (active)
CC(C)(C)NC(=O)[C@H]1CN(Cc2cccnc2)CCN1C[C@@H](O)C[C@@H](Cc1ccccc1)C(=O)N[C@H]1c2ccccc2C[C@H]1O,9530 nM (active),,11200 nM (active),,5360 nM (active),,,inactive,,14100 nM (active),11200 nM (active),,,inactive,,,11200 nM (active),,8490 nM (active),6010 nM (active)
COC(=O)C[C@](O)(CCCC(C)(C)O)C(=O)O[C@@H]1C(OC)=C[C@]23CCCN2CCc2cc4c(cc2[C@H]13)OCO4,33.8 nM (active),12.6 nM (active),17.8 nM (active),56.2 nM (active),30.1 nM (active),28.2 nM (active),15.8 nM (active),6.3 nM (active),20 nM (active),28.2 nM (active),15.8 nM (active),15.8 nM (active),31.6 nM (active),0.6 nM (active),28.2 nM (active),25.1 nM (active),15.8 nM (active),100 nM (active),19 nM (active),30.1 nM (active)
COC(=O)C1=C(C)NC(C)=C(C(=O)OCCN2CCN(C(c3ccccc3)c3ccccc3)CC2)C1c1cccc([N+](=O)[O-])c1 (centres undefined),1690 nM (active),1580 nM (active),2510 nM (active),7080 nM (active),2690 nM (active),3160 nM (active),1000 nM (active),12600 nM (active),1580 nM (active),2820 nM (active),2000 nM (active),3160 nM (active),10000 nM (active),5010 nM (active),2240 nM (active),3550 nM (active),2000 nM (active),2240 nM (active),1900 nM (active),1350 nM (active)

# Reference: PubChem BioAssay (NCATS)
